Test [1] can be described thus: qHTS assay to identify aromatase inhibitors - cell viability counter screen (AID 743084;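 further: cells stimulated with testosterone during compound exposure; nearly all actives have a fitted effect of over 55% in size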; further: potency means the concentration at half of the fitted maximal effect). (qHTS replaces the single test concentration by a dilution series.)
Test [2] addresses Aryl hydrocarbon receptor (Homo sapiens) (UniProt P35869). The test can be described thus: qHTS assay to identify small molecule that activate the aryl hydrocarbon receptor (AhR) signaling pathway (AID 743085). Further: nearly all actives have a fitted effect of over 15% in size. Further: potency means the concentration at half of the fitted maximal effect.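 On activation: HG2L7.5c1 human HepG2 liver cells with stably integrated DRE-driven firefly reporter; series mostly up to about 70 µM.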 Put shortly: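 Stably transfected human liver carcinoma cells (HG2L7.5c1; 20 DRE-firefly luciferase) were incubated 5 h, dosed, and kept 24 h at 37C. Agonism was scored from increased luciferase luminescence.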

Test [3] can be described thus: qHTS assay to identify small molecule that activate the aryl hydrocarbon receptor (AhR) signaling pathway - cell viability counter screen (AID 743086). Further: nearly all actives have a fitted effect of over 45% in size. Further: potency means the concentration at half of the fitted maximal effect. In a few lines: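 Cytotoxicity counter screen: CellTiter-Fluor signal (30 min, 37 C) in 4000 HepG2 cells/well carrying the DRE-luciferase reporter, following 24 h compound exposure at 37 C.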
Test [4] is described as follows: qHTS assay to identify small molecule antagonists of the peroxisome proliferator-activated receptor gamma (PPARg) signaling pathway - cell viability counter screen (AID 743194). Further: nearly all actives have a fitted effect of over 55% in size. Further: potency means the concentration at half of the fitted maximal effect. The settings on record: Potency: co-treated with 50 nM rosiglitazone unless noted. In a few lines: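 Viability was measured as CellTiter-Glo luminescence in GeneBLAzer PPARg UAS-bla HEK293H cells. These cells had been exposed 17 h at 37 C to compounds together with rosiglitazone at 50 nM final, with the beta-lactamase readout taken in the same wells.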

Test [5] in a line: qHTS assay for small molecule agonists of the antioxidant response element (ARE) signaling pathway (AID 743202; active means well fitted activation curve with a large enough effect in the signal ratio in the repeat runs, not every such curve was filed as active; the % refers to the signal ratio; further: potency means the concentration at half of the fitted maximal effect). In a few lines:
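Beta-lactamase reporter activity, read as fluorescence intensity, reflects ARE/Nrf2 pathway induction in HepG2 cells after 16 h compound exposure at 37 C; substrate loading was 2 h at room temperature.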

The nature of test [6]: qHTS assay for small molecule agonists of the antioxidant response element (ARE) signaling pathway - cell viability counter screen (AID 743203; calls by dose curve; further: nearly all actives have a fitted effect of over 55% in size; further: potency means the concentration at half of the fitted maximal effect). In a few lines:
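Cytotoxicity was tested in parallel with the ARE reporter screen. ARE-bla HepG2 cells were exposed to compounds for 16 hrs, and viability was taken from CellTiter-Glo luminescence.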

A short description of test [7]: qHTS assay for small molecule activators of the heat shock response signaling pathway - cell viability counter screen (AID 743209). Further: nearly all actives have a fitted effect of over 50% in size. Further: potency means the concentration at half of the fitted maximal effect. Put shortly:
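Cytotoxicity counter screen run in parallel with the HSE beta-lactamase reporter, using the same wells. HeLa HSE-bla cells received compound for 5 h at 37 C; ATP-based CellTiter-Glo luminescence was measured after 30 min at room temperature.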

Test [8] can be described thus: qHTS assay for small molecule activators of the heat shock response signaling pathway (AID 743210; active means well fitted activation curve with a large enough effect in the signal ratio in the repeat runs, with a control signal flat, not every such curve was filed as active; the % refers to the signal ratio;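 further: HeLa cells with beta-lactamase reporter driven by heat shock elements; series mostly up to about 63 µM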). In a few lines:
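Fluorescence from a cleaved B/G FRET substrate (2.5 h, room temp) reports HSE-driven beta-lactamase in HeLa cells treated 5 h at 37 C with DMSO-dissolved compounds.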

For test [9], the target named is Peroxisome proliferator-activated receptor gamma (Homo sapiens) (UniProt P37231). The test can be described thus: qHTS assay to identify small molecule agonists of the peroxisome proliferator-activated receptor gamma (PPARg) signaling pathway (AID 743094; active means well fitted activation curve with a large enough effect in the signal ratio in the repeat runs, not every such curve was filed as active; the % refers to the signal ratio; further: potency means the concentration at half of the fitted maximal effect). Put shortly: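 Cells from the PPARg UAS-bla HEK293H line are plated and incubated 5 h at 37C. Compounds in DMSO are pinned in and left 17 h at 37C. LiveBLAzer B/G substrate is then added for 1 h at room temperature before fluorescence is measured.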
Sequence of Peroxisome proliferator-activated receptor gamma (Homo sapiens) (P37231 whole entry, looked up): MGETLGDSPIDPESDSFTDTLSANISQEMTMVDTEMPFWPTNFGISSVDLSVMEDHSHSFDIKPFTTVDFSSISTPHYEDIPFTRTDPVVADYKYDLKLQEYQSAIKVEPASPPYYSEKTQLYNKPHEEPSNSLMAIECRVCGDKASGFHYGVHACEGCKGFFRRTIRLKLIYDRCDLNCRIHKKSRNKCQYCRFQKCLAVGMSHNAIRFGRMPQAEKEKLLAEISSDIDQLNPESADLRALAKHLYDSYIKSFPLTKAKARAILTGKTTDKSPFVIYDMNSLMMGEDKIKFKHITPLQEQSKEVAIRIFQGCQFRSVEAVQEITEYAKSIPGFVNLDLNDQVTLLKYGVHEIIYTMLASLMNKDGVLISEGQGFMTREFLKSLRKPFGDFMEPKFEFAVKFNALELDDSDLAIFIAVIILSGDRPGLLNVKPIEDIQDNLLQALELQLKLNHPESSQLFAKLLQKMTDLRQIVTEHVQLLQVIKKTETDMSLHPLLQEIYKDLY

Test [10] shares this target. The test can be described thus: qHTS assay to identify small molecule antagonists of the peroxisome proliferator-activated receptor gamma (PPARg) signaling pathway (AID 743191; calls by dose curve; further: potency means the concentration at half of the fitted maximal effect; nearly all actives have a fitted effect of over 30% in size). Put shortly:
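Beta-lactamase reporter under UAS control in HEK293H PPARg-bla cells; compound treatment 17 h at 37C. Read-out: fluorescence intensity after 1 h room-temperature incubation with LiveBLAzer B/G FRET substrate.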

Here are results for 23 compounds from PubChem BioAssay (Tox21).

Where “and” joins values, the source holds several entries; their conditions need not be identical. Equal values may be shown once. Inconclusive results are not listed. More than one record can exist for a structure, and the calls need not agree. Calls of active or inactive are those of the source. Unless noted, the call rests on the fitted dose curve; in most records, active means well fitted curve in the direction sought with a large enough effect in the repeat runs; inconclusive means weak or mixed curves; inactive means no such curve, though single readings can be large; an effect the other way counts as inactive or inconclusive.

Sequence of Aryl hydrocarbon receptor (Homo sapiens) (P35869 whole entry, looked up): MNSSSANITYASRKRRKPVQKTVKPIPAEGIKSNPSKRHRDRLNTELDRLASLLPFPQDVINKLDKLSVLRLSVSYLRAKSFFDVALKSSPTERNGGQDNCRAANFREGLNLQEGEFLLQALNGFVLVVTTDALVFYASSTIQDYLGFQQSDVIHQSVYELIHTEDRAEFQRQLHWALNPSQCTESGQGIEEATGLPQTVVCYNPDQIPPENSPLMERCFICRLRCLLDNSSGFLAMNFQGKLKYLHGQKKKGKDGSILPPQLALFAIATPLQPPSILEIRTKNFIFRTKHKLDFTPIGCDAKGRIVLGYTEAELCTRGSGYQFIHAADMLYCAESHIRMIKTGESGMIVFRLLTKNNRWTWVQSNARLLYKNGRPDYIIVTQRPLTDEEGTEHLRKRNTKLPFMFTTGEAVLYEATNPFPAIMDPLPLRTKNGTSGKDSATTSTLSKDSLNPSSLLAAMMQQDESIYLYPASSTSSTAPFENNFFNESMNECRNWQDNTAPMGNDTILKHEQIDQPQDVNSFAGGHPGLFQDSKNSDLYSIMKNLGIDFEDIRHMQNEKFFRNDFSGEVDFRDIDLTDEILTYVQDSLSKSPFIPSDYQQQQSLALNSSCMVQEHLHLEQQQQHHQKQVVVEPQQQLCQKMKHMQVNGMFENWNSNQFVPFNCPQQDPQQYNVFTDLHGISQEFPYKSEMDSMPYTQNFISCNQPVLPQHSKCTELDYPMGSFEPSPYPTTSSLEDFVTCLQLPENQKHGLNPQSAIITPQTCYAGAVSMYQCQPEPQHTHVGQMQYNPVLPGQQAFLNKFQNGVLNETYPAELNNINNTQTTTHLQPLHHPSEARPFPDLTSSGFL

Turning to `CCCCCCCCCBr`, the Potency entry in test [1], in test [2], in [3], in test [4], in test [5] and in test [6] was “inactive” each time. For the same compound, the Potency result in [7] and in test [8] was “inactive” each time.
In the case of `CCCCCCCCCCCCCCCC[N+](C)(C)C`, the Potency in test [1] is 29.5 µM (active) and 68.6 µM (active); in test [3], “inactive and 68.6 µM (active)”; in [4] it was 18.8 µM (active) and 29.8 µM (active); in test [6], 29.5 µM (active) and 24.3 µM (active) and 29.8 µM (active); in test [7], 21.1 µM (active) and 43.6 µM (active). The Potency entry in test [2] was “inactive”.
In the case of `Clc1ccc(C(c2ccccc2Cl)C(Cl)(Cl)Cl)cc1` (stereo not given), the Potency result in [1], in test [2], in test [3], in test [9] and in test [7] was “inactive” each time. Besides, the Potency in test [6] is 61.5 µM (active).
For `O=C(O)c1cc[c]([Hg][Cl])cc1`, the figures for the Potency in [1], in test [4] and in test [6] were 61.1 µM (active), 38.9 µM (active) and 54.5 µM (active), respectively. In addition, the Potency entry in [2] and in test [3] was “inactive” each time.
As for `O=[N+]([O-])c1cc(C(F)(F)F)c(Cl)c([N+](=O)[O-])c1Cl`, the Potency was 3.06 µM (active) in test [1], 54.5 µM (active) in [3], 2.45 µM (active) in [4] and 2.19 µM (active) in [7]. For the same compound, the Potency result in [2] was “inactive”.
`Oc1ccc(C(c2ccc(O)cc2)(C(F)(F)F)C(F)(F)F)cc1`: the Potency in test [1] is 60.8 µM (active); in test [2], 6.86 µM (active); in [6] it was “inactive and 43.3 µM (active)”. Besides, the Potency entry in test [3], in test [9], in test [7] and in test [8] was “inactive” in each case.
Turning to `Oc1c(Cl)c(Cl)cc(Cl)c1Cl`, the Potency entry in test [1], in [2], in [3], in test [4] and in test [7] was “inactive” each time. Besides, the Potency in [10] was 3.78 µM (active).
For `c1ccc(OCC2CO2)cc1` (stereo not given), the Potency entry in [1], in test [2], in test [3], in [4], in test [5] and in [6] was “inactive” in each case. In addition, the Potency entry in test [7] is “inactive”.
Turning to `CCC[CH2][Sn]([CH2]CCC)([CH2]CCC)[O]C(=O)c1ccccc1`, the Potency in [1] was 1.54 µM (active); in [3], 2.73 µM (active); in [4], 0.49 µM (active); in [6] it was 0.273 µM (active); in test [7], 1.38 µM (active). In test [2], the Potency entry is “inactive”.
`COC12CC[C@@]3(C[C@@H]1C(C)(O)C(C)(C)C)[C@H]1Cc4ccc(O)c5c4[C@@]3(CCN1CC1CC1)[C@H]2O5` (stereo not given in full): the Potency in test [1] is 60.7 µM (active); in [3] it was 60.7 µM (active); in test [6], 68.1 µM (active). For the same compound, the Potency entry in test [2] and in [4] was “inactive” in each case.
With `CCc1nn(C)c(C(=O)NCc2ccc(C(C)(C)C)cc2)c1Cl`, the Potency in test [1] is 61.1 µM (active); in test [6], 24.3 µM (active); in test [7] it was 54.9 µM (active). The Potency entry in test [2] and in [3] was “inactive” in each case.
With `CN(C)C(=S)[S-].CN(C)C(=S)[S-].[Cu+2]`, the Potency is 1.87 µM (active) in [1], 8.36 µM (active) in test [3], 1.49 µM (active) in test [5] and 3.33 µM (active) in test [6]. Besides, the Potency result in test [2] is “inactive”.
As for `CN(C)[C@@H]1C(=O)C(C(N)=O)=C(O)[C@@]2(O)C(=O)C3=C(O)c4c(O)ccc(Cl)c4[C@@](C)(O)[C@H]3C[C@@H]12`, the Potency result in test [1], in test [2], in [3], in test [6] and in test [7] was “inactive” in each case.
For the compound `CCOP(=S)(OCC)OC(Cl)C(Cl)(Cl)Cl` (stereo not given), the Potency result in test [1], in test [2], in [3], in [9], in [7] and in test [8] was “inactive” each time.
Consider `CCC(C)(C)C(=O)OC1=C(c2ccc(Cl)cc2Cl)C(=O)OC12CCCCC2`, for which the Potency entry in test [1], in test [2] and in test [3] was “inactive” each time. Moreover, the Potency in test [9] was 1.74 µM (active); in [7] it was 54.9 µM (active).
On to `C[C@@H]1O[C@@H](O[C@@H]2C=C3CC[C@@H]4[C@H](CC[C@]5(C)[C@@H](c6ccc(=O)oc6)CC[C@]45O)[C@@]3(C)CC2)[C@H](O)[C@H](O)[C@H]1O`, for which the Potency entry in [1], in [2] and in test [3] was “inactive” each time. Further, the Potency in [4] is 0.0119 µM (active); in test [7], 0.006 µM (active).
On to `CCN(CC)C(=S)[S-].CCN(CC)C(=S)[S-].[Zn+2]`, for which the Potency was 0.096 µM (active) in [1], 2.17 µM (active) in [4] and 3.82 µM (active) in test [6]. In addition, the Potency result in test [2] and in test [3] was “inactive” in each case.
As to `Cc1cc(C(C)(C)c2cc(C)c(O)c(C)c2)cc(C)c1O`, the Potency in test [1] is 26.4 µM (active); in test [3], 52.7 µM (active); in test [10] it was 29.9 µM (active). For the same compound, the Potency entry in test [2] and in [8] was “inactive” each time.
For `CCOC(=O)C1(c2ccccc2)CCN(CCC(C#N)(c2ccccc2)c2ccccc2)CC1`, the Potency result in test [1], in test [2], in [4] and in test [7] was “inactive” throughout. Besides, the Potency entry in test [3] is “inactive and 59.6 µM (active)”.
For the compound `CC(C)CCCCCCCOP(=O)(Oc1ccccc1)Oc1ccccc1`, the Potency result in [1], in test [2], in [3], in [9], in test [6] and in test [7] was “inactive” in each case. Also, the Potency result in test [8] was “inactive”.
In the case of `CCCCCCCCCC[N+](C)(C)CCCCCCCCCC`, the Potency in test [1] is 21.1 µM (active) and 61.1 µM (active); in test [4], 15.5 µM (active); in [6] it was 43.3 µM (active); in test [7], 34.7 µM (active). Moreover, the Potency result in [2] and in [3] was “inactive” each time.
On to `CCCCCCCCCCCCCC[P+](CCCCCC)(CCCCCC)CCCCCC` (tested in a mixture with another compound), for which the Potency in [1] is 6.11 µM (active); in test [3], 27.3 µM (active); in test [4], 0.49 µM (active); in test [7] it was 3.47 µM (active). In test [2], the Potency result was “inactive”.
In the case of `CC(=O)[O-].CC(=O)[O-].[Hg+2]`, the Potency was 3.86 µM (active) in test [1], 7.7 µM (active) in [3], 1.22 µM (active) in test [6] and 1.38 µM (active) in test [7]. Moreover, the Potency result in test [2] is “inactive”.
